Tests used:
Assay in all cases: log2 ratio of Biotin-Ahx-Ub-VS probe labelling (fragment/DMSO); higher = less target engagement (more negative = stronger competition), active = hit call of the paper (q ≤ 0.05, log2 ratio ≤ -1)
Conditions in all cases: compound concentration: 200 uM; treatment time: 3 h
USP34 = USP34 (UniProt Q70CQ2)
Summary of the method: (§1)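 Labelled DUBs were enriched with NeutrAvidin, digested with LysC and trypsin, and run by diaPASEF LC-MS/MS. The labelling used Biotin-Ahx-Ub-VS at 0.5 µM final for 1 h on HEK293T lysate (495 µg per sample) previously treated in triplicate with fragment at 200 µM or vehicle for 3 h. Values are average log2 fragment/vehicle ratios by unpaired t-test on global-median-normalised Spectronaut quantities of proteins with ≥2 unique peptides.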

USP36 = biological target: T1, USP36 (UniProt Q9P275)
T1 sequence (whole entry): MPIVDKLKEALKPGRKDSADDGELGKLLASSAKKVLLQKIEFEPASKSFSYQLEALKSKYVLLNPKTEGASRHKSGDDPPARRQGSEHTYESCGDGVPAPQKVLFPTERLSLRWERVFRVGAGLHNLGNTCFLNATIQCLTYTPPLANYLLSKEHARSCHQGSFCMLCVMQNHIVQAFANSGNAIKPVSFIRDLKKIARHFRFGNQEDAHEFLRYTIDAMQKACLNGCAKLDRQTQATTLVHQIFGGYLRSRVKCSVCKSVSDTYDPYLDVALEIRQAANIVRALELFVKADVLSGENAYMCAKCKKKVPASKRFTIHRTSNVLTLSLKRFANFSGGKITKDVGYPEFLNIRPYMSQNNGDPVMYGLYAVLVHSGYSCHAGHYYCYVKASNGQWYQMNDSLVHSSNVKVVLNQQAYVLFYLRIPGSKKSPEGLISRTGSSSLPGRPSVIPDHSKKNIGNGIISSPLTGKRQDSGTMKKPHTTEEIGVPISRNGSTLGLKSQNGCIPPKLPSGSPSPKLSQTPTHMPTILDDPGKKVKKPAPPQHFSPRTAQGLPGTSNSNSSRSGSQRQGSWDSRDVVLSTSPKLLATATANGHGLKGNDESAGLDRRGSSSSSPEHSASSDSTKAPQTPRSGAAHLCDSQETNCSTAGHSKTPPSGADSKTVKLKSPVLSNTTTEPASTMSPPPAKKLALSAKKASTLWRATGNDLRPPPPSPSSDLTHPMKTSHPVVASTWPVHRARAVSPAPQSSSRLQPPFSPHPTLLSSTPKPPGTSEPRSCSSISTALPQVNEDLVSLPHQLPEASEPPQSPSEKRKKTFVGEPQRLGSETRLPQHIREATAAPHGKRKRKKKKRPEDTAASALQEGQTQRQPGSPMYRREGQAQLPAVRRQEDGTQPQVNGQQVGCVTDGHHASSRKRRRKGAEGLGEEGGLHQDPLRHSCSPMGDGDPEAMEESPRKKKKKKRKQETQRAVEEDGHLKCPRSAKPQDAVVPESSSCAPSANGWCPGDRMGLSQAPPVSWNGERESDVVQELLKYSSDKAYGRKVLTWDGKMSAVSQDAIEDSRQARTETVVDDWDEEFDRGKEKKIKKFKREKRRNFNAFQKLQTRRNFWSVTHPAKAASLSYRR
Summary of the method: as §1

USP38 = biological target: T2, USP38 (UniProt Q8NB14)
T2 sequence (whole entry): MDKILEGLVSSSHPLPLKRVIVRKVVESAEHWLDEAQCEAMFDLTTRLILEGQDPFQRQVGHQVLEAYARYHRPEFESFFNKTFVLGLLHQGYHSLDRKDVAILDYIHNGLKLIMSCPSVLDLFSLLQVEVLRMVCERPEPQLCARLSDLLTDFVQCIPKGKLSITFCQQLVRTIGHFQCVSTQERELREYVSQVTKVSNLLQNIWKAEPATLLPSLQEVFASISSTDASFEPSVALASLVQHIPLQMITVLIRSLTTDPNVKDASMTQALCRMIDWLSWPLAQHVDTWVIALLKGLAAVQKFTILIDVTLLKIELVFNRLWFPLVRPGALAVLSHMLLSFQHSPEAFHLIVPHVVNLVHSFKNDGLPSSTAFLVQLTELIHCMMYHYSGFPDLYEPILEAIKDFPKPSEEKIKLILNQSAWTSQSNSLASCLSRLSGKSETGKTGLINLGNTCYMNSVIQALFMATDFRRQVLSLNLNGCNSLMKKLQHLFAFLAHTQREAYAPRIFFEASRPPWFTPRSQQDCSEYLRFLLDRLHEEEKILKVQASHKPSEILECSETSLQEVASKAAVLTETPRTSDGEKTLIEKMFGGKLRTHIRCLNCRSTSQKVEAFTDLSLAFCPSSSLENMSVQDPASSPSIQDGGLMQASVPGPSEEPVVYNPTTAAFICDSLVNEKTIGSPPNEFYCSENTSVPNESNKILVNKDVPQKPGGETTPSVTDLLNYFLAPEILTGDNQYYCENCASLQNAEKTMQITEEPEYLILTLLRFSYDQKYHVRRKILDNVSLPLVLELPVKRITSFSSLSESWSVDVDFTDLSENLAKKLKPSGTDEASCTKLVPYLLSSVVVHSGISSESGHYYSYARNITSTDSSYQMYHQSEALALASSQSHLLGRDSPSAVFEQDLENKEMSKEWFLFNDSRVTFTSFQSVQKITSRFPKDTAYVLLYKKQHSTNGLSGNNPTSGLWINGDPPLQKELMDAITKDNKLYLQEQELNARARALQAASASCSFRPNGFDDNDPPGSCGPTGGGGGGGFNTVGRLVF
Summary of the method: as §1

USP39 = biological target: T3, USP39 (UniProt Q53GS9)
T3 sequence (whole entry): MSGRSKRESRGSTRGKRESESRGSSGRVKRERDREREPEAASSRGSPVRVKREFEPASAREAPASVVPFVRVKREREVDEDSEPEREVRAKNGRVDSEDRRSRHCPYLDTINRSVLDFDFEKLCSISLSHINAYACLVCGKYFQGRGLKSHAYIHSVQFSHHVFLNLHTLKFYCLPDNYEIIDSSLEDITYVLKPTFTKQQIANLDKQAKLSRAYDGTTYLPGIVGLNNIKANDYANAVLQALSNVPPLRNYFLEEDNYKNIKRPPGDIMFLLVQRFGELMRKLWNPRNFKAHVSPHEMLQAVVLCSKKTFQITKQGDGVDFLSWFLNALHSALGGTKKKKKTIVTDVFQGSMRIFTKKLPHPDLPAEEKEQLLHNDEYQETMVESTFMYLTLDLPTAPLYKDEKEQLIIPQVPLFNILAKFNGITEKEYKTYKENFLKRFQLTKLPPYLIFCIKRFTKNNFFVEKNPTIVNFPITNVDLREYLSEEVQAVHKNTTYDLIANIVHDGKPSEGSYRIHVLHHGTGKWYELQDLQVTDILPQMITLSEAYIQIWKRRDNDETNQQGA
Summary of the method: as §1

USP4 = biological target: T4, USP4 (UniProt Q13107)
T4 sequence (whole entry): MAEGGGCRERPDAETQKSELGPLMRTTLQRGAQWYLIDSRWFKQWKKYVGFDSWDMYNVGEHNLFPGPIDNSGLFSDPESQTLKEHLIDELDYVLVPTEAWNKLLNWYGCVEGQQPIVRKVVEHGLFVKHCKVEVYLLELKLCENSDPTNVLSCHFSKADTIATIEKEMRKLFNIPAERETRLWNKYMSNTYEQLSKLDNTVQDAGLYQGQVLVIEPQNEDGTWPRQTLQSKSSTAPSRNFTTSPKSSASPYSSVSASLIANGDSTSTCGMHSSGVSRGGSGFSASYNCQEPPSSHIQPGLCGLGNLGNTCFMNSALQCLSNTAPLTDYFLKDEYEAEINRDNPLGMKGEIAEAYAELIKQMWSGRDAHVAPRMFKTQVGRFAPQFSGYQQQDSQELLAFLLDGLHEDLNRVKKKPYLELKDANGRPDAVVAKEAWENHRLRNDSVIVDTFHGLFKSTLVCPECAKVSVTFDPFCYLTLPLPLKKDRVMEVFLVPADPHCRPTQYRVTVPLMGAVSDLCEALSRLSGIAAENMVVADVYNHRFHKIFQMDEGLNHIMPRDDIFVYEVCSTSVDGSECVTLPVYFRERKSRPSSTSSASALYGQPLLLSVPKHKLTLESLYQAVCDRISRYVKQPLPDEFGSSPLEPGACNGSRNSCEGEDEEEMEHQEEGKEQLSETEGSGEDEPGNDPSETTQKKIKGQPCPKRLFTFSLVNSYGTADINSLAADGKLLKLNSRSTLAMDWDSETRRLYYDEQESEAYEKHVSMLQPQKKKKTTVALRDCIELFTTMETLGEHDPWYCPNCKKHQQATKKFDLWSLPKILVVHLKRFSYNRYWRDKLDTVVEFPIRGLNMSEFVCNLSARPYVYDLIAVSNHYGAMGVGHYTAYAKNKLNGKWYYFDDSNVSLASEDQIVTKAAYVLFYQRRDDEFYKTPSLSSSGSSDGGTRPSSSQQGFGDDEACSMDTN
Summary of the method: as §1

Measured: log2 ratio of Biotin-Ahx-Ub-VS probe labelling

Chain of USP34 (Q70CQ2 whole entry, the tested form may be a part): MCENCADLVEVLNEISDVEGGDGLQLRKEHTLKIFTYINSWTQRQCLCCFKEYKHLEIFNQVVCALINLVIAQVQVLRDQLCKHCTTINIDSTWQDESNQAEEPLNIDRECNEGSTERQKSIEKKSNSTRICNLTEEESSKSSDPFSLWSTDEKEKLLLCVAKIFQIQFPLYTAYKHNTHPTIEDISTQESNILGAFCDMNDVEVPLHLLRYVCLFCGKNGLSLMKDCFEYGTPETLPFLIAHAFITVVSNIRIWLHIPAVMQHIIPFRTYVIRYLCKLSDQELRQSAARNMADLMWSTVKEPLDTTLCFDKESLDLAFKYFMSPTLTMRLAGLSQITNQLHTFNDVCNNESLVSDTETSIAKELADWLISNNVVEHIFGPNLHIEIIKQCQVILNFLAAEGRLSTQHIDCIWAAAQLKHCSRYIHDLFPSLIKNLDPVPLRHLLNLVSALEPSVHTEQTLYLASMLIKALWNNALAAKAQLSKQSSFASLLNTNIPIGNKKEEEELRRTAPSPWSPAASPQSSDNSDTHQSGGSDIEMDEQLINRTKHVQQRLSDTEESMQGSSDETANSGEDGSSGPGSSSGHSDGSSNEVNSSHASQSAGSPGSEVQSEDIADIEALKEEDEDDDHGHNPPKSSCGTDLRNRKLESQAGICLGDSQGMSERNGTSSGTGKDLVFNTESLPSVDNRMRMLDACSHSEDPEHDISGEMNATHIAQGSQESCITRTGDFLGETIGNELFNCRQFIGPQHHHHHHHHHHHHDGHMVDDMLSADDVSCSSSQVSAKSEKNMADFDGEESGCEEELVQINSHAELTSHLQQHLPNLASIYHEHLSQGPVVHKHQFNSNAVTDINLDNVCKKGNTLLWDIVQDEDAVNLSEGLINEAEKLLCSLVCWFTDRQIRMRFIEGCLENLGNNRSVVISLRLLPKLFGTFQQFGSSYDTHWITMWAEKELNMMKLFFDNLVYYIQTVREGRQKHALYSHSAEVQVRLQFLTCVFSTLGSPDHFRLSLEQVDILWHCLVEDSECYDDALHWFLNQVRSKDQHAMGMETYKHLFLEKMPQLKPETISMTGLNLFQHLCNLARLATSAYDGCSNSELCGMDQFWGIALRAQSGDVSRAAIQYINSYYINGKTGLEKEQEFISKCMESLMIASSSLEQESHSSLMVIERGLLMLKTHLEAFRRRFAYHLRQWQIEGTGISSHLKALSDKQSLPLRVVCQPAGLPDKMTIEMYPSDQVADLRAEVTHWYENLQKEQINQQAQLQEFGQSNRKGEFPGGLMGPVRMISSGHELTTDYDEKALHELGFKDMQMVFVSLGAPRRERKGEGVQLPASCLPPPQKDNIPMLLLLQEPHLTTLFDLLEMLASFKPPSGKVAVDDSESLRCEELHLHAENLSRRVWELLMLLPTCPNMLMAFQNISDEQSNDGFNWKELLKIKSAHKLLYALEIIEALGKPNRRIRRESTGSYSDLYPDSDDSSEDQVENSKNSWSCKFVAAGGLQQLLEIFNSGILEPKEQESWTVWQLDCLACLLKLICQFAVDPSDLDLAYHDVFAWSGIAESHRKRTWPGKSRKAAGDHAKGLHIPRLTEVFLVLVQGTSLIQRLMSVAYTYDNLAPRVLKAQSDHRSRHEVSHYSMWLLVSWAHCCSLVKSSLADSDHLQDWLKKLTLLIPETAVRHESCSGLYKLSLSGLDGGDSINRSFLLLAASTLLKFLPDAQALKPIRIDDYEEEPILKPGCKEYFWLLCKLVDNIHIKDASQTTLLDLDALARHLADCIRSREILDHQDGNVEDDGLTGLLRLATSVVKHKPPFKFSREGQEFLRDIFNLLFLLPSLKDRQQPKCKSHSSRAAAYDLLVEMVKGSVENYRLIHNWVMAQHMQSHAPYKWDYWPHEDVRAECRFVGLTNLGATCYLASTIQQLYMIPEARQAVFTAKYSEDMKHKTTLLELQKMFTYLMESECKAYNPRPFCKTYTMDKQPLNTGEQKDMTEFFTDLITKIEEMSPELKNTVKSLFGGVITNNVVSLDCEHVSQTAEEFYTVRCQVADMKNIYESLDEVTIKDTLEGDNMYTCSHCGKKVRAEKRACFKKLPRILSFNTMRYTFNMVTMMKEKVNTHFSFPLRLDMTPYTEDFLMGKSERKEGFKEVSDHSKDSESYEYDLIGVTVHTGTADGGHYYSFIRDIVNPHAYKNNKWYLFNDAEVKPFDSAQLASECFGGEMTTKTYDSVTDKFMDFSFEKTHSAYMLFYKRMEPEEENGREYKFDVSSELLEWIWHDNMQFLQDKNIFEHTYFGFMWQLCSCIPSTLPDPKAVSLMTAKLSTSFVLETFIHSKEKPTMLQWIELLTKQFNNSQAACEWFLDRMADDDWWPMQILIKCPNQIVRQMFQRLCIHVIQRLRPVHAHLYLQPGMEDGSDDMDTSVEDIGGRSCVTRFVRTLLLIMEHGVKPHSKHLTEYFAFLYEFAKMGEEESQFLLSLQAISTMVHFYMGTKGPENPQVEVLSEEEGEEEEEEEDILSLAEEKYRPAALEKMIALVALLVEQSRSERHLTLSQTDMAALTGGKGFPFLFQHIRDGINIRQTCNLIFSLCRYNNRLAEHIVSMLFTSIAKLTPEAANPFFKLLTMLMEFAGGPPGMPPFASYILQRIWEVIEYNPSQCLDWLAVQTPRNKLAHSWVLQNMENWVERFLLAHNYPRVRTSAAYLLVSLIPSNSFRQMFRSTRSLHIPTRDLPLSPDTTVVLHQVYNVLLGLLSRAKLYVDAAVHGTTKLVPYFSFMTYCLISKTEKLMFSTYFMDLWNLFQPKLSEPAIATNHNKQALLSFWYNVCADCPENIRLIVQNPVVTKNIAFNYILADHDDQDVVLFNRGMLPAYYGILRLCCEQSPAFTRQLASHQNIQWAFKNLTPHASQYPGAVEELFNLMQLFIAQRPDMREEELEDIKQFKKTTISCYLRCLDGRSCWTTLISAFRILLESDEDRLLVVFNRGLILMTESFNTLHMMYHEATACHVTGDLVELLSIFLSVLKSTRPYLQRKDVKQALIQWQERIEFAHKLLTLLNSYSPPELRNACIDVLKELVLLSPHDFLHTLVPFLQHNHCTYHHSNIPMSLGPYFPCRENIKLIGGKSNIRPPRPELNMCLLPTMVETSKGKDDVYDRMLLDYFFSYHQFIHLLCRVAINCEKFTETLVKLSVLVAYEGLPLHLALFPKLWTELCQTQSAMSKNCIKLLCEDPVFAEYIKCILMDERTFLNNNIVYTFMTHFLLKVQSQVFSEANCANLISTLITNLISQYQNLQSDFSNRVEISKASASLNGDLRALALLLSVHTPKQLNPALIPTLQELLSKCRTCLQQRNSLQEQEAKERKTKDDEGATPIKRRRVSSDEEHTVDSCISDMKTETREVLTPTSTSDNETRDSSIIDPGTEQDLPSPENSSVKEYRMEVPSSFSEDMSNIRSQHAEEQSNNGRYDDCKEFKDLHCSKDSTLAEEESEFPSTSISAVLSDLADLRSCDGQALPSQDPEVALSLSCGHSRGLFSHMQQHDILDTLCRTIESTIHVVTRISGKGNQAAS

N#Cc1ccc(CNC(=O)CCl)cc1
inactive: USP34 -0.0142 | USP36 0.0698 | USP38 -0.0952 | USP39 0.191 | USP4 -0.0634

From the supplement of paper PMC11732987, “Enantioselective OTUD7B fragment discovery through chemoproteomics screening and high-throughput optimisation” (Communications Chemistry, 2025)
